Data reported in PubChem BioAssay (Tox21).
Inconclusive results are not listed. Some structures have more than one record in an assay (separate samples or runs), and their calls can disagree. Activity calls are given as the source filed them. Calls come from the whole dose curve; as a rule, active = well fitted curve in the direction sought with a large enough effect in the repeat runs; inconclusive = weak or mixed curves; inactive = no such curve, though single readings can be large; an effect the other way counts as inactive or inconclusive.

Key:
[1] = qHTS RealTime-Glo MT Cell Viability Assay in HepG2 cells - 40 hour (AID 1224870); note: nearly all actives have a fitted effect of over 50% in size
Method in brief: (§1)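 HepG2 cells (600/well) mixed with RealTime-Glo MT reagent, settled 5 h at 37 C/5% CO2 before compound addition. Nonlytic NanoLuc luminescence from viable-cell prosubstrate reduction read repeatedly during 40 h treatment at 37 C.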

[2] = A CellTox Green Cytotoxicity Assay to monitor cytotoxicity in HEK293 cells - 40 hour (AID 1224871); note: nearly all actives have a fitted effect of over 45% in size; note: potency is the fitted concentration of half-maximal effect
Method in brief: (§2)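 Each value comes from one timepoint of a single continuous run in which HEK293 cells with CellTox Green were exposed to compound for up to 40 h at 37 C, dye fluorescence rising with cell death.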

[3] = qHTS RealTime-Glo MT Cell Viability Assay in HEK293 cells - 16 hour (AID 1224872); note: top concentration of the series differs between compounds; nearly all actives have a fitted effect of over 50% in size
Method in brief: (§3)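 Tox21 10K qHTS, HEK293, 600 cells/well, RealTime-Glo reagent co-dispensed with cells; 5 h preincubation, compound by pintool, 37 C, luminescence at 0–40 h.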

[4] = qHTS RealTime-Glo MT Cell Viability Assay in HepG2 cells - 8 hour (AID 1224873); note: nearly all actives have a fitted effect of over 55% in size
Method in brief: as §1

[5] = qHTS RealTime-Glo MT Cell Viability Assay in HEK293 cells - 40 hour (AID 1224874); conditions: RealTime-Glo luminescence; max response: stronger effect = lower value; note: nearly all actives have a fitted effect of over 50% in size
Method in brief: (§4)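 qHTS format; HEK293 cells with NanoLuc/prosubstrate reagent, 37 C/5% CO2 for 5 h pre-dosing; compounds 23 nL in DMSO; luminescence at each time point reflects viable cells.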

[6] = A CellTox Green Cytotoxicity Assay to monitor cytotoxicity in HEK293 cells - 24 hour (AID 1224875); note: series mostly up to about 77 µM; nearly all actives have a fitted effect of over 45% in size
Method in brief: as §2

[7] = A CellTox Green Cytotoxicity Assay to monitor cytotoxicity in HepG2 cells - 16 hour (AID 1224876); note: nearly all actives have a fitted effect of over 45% in size; note: potency is the fitted concentration of half-maximal effect
Method in brief: (§5)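 Continuous culture of HepG2 cells with a membrane-impermeant DNA dye; rising fluorescence marks dead cells. Compound exposure lasted up to 40 h at 37 C, with reads every 8 h from 0 h.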

[8] = qHTS RealTime-Glo MT Cell Viability Assay in HepG2 cells - 32 hour (AID 1224877); note: nearly all actives have a fitted effect of over 55% in size
Method in brief: (§6)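 Cells + NanoLuc/prosubstrate dispensed (600 cells/well) → 5 h at 37 C/5% CO2 → compounds in DMSO transferred → 40 h incubation at 37 C, luminescence read at 0, 8, 16, 24, 32, 40 h.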

[9] = A CellTox Green Cytotoxicity Assay to monitor cytotoxicity in HepG2 cells - 24 hour (AID 1224878); note: nearly all actives have a fitted effect of over 45% in size; note: potency is the fitted concentration of half-maximal effect
Method in brief: as §5

[10] = A CellTox Green Cytotoxicity Assay to monitor cytotoxicity in HepG2 cells - 40 hour (AID 1224879); note: nearly all actives have a fitted effect of over 40% in size; note: potency is the fitted concentration of half-maximal effect
Method in brief: as §5

[11] = qHTS RealTime-Glo MT Cell Viability Assay in HEK293 cells - 0 hour (AID 1224880); note: nearly all actives have a fitted effect of over 45% in size; note: potency is the fitted concentration of half-maximal effect; for activity change, negative = cytotoxicity: top concentration of the series differs between compounds
Method in brief: as §4

[12] = A CellTox Green Cytotoxicity Assay to monitor cytotoxicity in HepG2 cells - 0 hour (AID 1224882); note: nearly all actives have a fitted effect of over 35% in size
Method in brief: as §5

[13] = A CellTox Green Cytotoxicity Assay to monitor cytotoxicity in HepG2 cells - 32 hour (AID 1224883); note: nearly all actives have a fitted effect of over 50% in size; note: potency is the fitted concentration of half-maximal effect
Method in brief: as §5

[14] = A CellTox Green Cytotoxicity Assay to monitor cytotoxicity in HEK293 cells - 8 hour (AID 1224884); note: nearly all actives have a fitted effect of over 35% in size
Method in brief: as §2

[15] = qHTS RealTime-Glo MT Cell Viability Assay in HepG2 cells - 16 hour (AID 1224885); note: nearly all actives have a fitted effect of over 50% in size
Method in brief: as §6

[16] = qHTS RealTime-Glo MT Cell Viability Assay in HEK293 cells - 24 hour (AID 1224886)
Method in brief: as §3

[17] = qHTS RealTime-Glo MT Cell Viability Assay in HEK293 cells - 8 hour (AID 1224887)
Method in brief: as §4

[18] = A CellTox Green Cytotoxicity Assay to monitor cytotoxicity in HEK293 cells - 16 hour (AID 1224888); note: nearly all actives have a fitted effect of over 35% in size
Method in brief: as §2

[19] = qHTS RealTime-Glo MT Cell Viability Assay in HepG2 cells - 0 hour (AID 1224889); note: nearly all actives have a fitted effect of over 50% in size; note: potency is the fitted concentration of half-maximal effect
Method in brief: as §6

[20] = A CellTox Green Cytotoxicity Assay to monitor cytotoxicity in HEK293 cells - 32 hour (AID 1224881); note: nearly all actives have a fitted effect of over 40% in size; note: potency is the fitted concentration of half-maximal effect
Method in brief: as §2
% is set by controls: 0 for no effect and ±100 for the full control effect.

FC1(F)C(F)(F)C(F)(F)C2(F)C(F)(F)C(F)(F)C(F)(F)C(F)(F)C2(F)C1(F)F (stereo not given)
inactive: Potency [1] | Potency [2] | Potency [3] | Potency [4] | max response [5] 1.37% | Potency [6] | Potency [7] | Potency [8] | Potency [9] | Potency [10] | Potency [11] | Potency [12] | Potency [13] | Potency [14] | Potency [15] | Potency [16] | Potency [17] | Potency [18] | Potency [19]

CCCCC/C=C\CCC=O
inactive: Potency [1] | Potency [2] | Potency [3] | Potency [4] | max response [5] 1.73% | Potency [6] | Potency [7] | Potency [8] | Potency [10] | Potency [11] | Potency [20] | Potency [12] | Potency [13] | Potency [14] | Potency [15] | Potency [16] | Potency [17] | Potency [18] | Potency [19]

Cc1nc2c([nH]1)c(=O)n(C)c(=O)n2Cc1ccco1
inactive: Potency [1] | Potency [2] | Potency [3] | Potency [4] | max response [5] 1.42% | Potency [6] | Potency [7] | Potency [8] | Potency [9] | Potency [10] | Potency [20] | Potency [12] | Potency [14] | Potency [15] | Potency [16] | Potency [17] | Potency [18] | Potency [19]

CC(C)(C)NCCNC(C)(C)C
inactive: Potency [1] | Potency [2] | Potency [3] | Potency [4] | max response [5] -0.754% | Potency [6] | Potency [7] | Potency [8] | Potency [9] | Potency [10] | Potency [20] | Potency [12] | Potency [13] | Potency [14] | Potency [15] | Potency [16] | Potency [17] | Potency [18] | Potency [19]

C[C@](N)(Cc1ccc(O)cc1)C(=O)O
inactive: activity change, negative = cytotoxic [1] 4.28% [at 6.97 µM] | cytotoxicity increase [2] 1.26% [at 6.97 µM] | activity change, negative = cytotoxicity [3] 1.36% [at 6.97 µM] | viability change, negative = cytotoxic [4] 1.11% [at 6.97 µM] | max response [5] 0.763% | activity change [6] 2.77% [at 6.97 µM, stronger effect = higher value] | cytotoxicity increase [7] -1.17% [at 6.97 µM] | activity change, negative = cytotoxic [8] 3.47% [at 6.97 µM] | cytotoxicity [9] -1.48% [at 6.97 µM] | cytotoxicity increase [10] -2.6% [at 6.97 µM] | cytotoxicity increase [20] 3.03% [at 6.97 µM] | cytotoxicity [12] 0.583% [at 6.97 µM] | cytotoxicity increase [13] -6.04% [at 6.97 µM] | cytotoxicity increase [14] 2.1% [at 6.97 µM] | activity change, negative = cytotoxic [15] -0.0046% [at 6.97 µM] | activity change, negative = cytotoxicity [16] 0.918% [at 6.97 µM] | activity change, negative = cytotoxicity [17] 3.77% [at 6.97 µM] | activity change [18] 4.06% [at 6.97 µM, stronger effect = higher value] | activity change, negative = cytotoxicity [19] -5.13% [at 6.97 µM]

O=C(O)CN(CCOCCOCCN(CC(=O)O)CC(=O)O)CC(=O)O
inactive: activity change, negative = cytotoxic [1] 0.968% [at 0.29 µM] | cytotoxicity increase [2] 0.853% [at 0.29 µM] | activity change, negative = cytotoxicity [3] -0.382% [at 0.29 µM] | viability change, negative = cytotoxic [4] -0.725% [at 0.29 µM] | max response [5] 6.77% | cytotoxicity increase [7] -23.6% [at 0.29 µM] | activity change, negative = cytotoxic [8] 3% [at 0.29 µM] | cytotoxicity [9] -22.1% [at 0.29 µM] | cytotoxicity increase [10] -20% [at 0.29 µM] | activity change, negative = cytotoxicity [11] 4.27% [at 0.29 µM] | cytotoxicity increase [20] 6.54% [at 0.29 µM] | cytotoxicity [12] -19.1% [at 0.29 µM] | cytotoxicity increase [13] -22.8% [at 0.29 µM] | cytotoxicity increase [14] 1.88% [at 0.29 µM] | activity change, negative = cytotoxic [15] 0.683% [at 0.29 µM] | activity change, negative = cytotoxicity [16] -2.79% [at 0.29 µM] | activity change, negative = cytotoxicity [17] 1.96% [at 0.29 µM] | activity change [18] 1.33% [at 0.29 µM, stronger effect = higher value] | activity change, negative = cytotoxicity [19] -0.153% [at 0.29 µM]

CC(=O)OCC(=O)[C@@]1(O)CCC2C3CCC4=CC(=O)CC[C@]4(C)C3[C@@H](O)C[C@@]21C (stereo not given in full)
active: Potency [11] 8.49 µM | Potency [19] 2.39 µM
inactive: Potency [1] | Potency [2] | Potency [3] | Potency [4] | max response [5] -13.4% | Potency [6] | Potency [7] | Potency [8] | Potency [9] | Potency [10] | Potency [12] | Potency [14] | Potency [15] | Potency [16] | Potency [17] | Potency [18]

O=C1CCCN1C1CCCCC1
inactive: Potency [1] | Potency [2] | Potency [3] | Potency [4] | max response [5] 6.98% | Potency [7] | Potency [8] | Potency [9] | Potency [10] | Potency [11] | Potency [20] | Potency [12] | Potency [13] | Potency [14] | Potency [15] | Potency [16] | Potency [17] | Potency [18] | Potency [19]

CCn1nc(C(=O)O)c(=O)c2cc3c(cc21)OCO3
inactive: Potency [1] | Potency [2] | Potency [3] | Potency [4] | max response [5] 4.37% | Potency [6] | Potency [7] | Potency [8] | Potency [9] | Potency [10] | Potency [20] | Potency [12] | Potency [13] | Potency [14] | Potency [15] | Potency [16] | Potency [17] | Potency [18] | Potency [19]

OCCOc1ccc(OCCO)cc1
inactive: Potency [1] | Potency [2] | Potency [3] | Potency [4] | max response [5] 19.3% | Potency [6] | Potency [7] | Potency [8] | Potency [10] | Potency [11] | Potency [20] | Potency [12] | Potency [13] | Potency [14] | Potency [15] | Potency [16] | Potency [17] | Potency [18] | Potency [19]

O=C(c1ccccc1)C1CCCCC1
inactive: Potency [1] | Potency [3] | Potency [4] | max response [5] -10.1% | Potency [8] | Potency [11] | Potency [12] | Potency [14] | Potency [15] | Potency [16] | Potency [17] | Potency [19]
active: Potency [2] 24.5 µM | Potency [7] 43.6 µM | Potency [9] 49 µM | Potency [10] 49 µM | Potency [20] 24.5 µM

CCCCOCCOCCOCc1cc2c(cc1CCC)OCO2
22.1 µM (active) and inactive: Potency [9] | Potency [10] | Potency [13]
inactive: Potency [1] | Potency [2] | Potency [3] | Potency [4] | max response [5] -15.9% | Potency [7] | Potency [8] | Potency [11] | Potency [20] | Potency [14] | Potency [15] | Potency [16] | Potency [17] | Potency [18] | Potency [19]

Cn1c(N)c(N=O)c(=O)n(C)c1=O
inactive: Potency [1] | Potency [2] | Potency [3] | Potency [4] | max response [5] 4.01% | Potency [6] | Potency [7] | Potency [8] | Potency [9] | Potency [10] | Potency [12] | Potency [14] | Potency [15] | Potency [16] | Potency [17] | Potency [18] | Potency [19]
